Among all 5,500 compounds or so, about 2,000 (36%) were called active. About 18% were inconclusive and are not listed. No stated cut-off is given here; in the data, active means normalized growth mostly below about 0.91 (no sharp cut-off); inconclusive means no clear call, values can overlap the other calls; inactive means mostly above about 0.92. Some of the results follow.
Experiment: chemical genetic growth profiling, strain panel (AID 1159580);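 further: tested at 20 µM; growth read once vehicle control cultures reached saturation at 30 °C; 1 = growth at the plate median or of vehicle wells; lower values mean less growth of the strain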
Conditions: growth OD

Measured: normalized growth

CNCc1ccccc1
inactive: S. cerevisiae deletion strains, locus YJR066W, strain TOR1, active compounds read low 0.978 | S. cerevisiae deletion strains, locus YKL009W, strain mrt4, active compounds read low 0.999 | S. cerevisiae deletion strains, locus YKL068W, active compounds read low 0.981 | S. cerevisiae deletion strains, locus YKL085W, strain MDH1 (second series), active compounds read low 0.976 | S. cerevisiae deletion strains, locus YKL085W, strain MDH1, active compounds read low 0.976 | S. cerevisiae deletion strains, locus YKL160W, strain elf1, active compounds read low 1 | S. cerevisiae deletion strains, locus YKL190W, strain CNB1, active compounds read low 0.996 | S. cerevisiae deletion strains, locus YKR001C, strain vps1, active compounds read low 1.04 | S. cerevisiae deletion strains, locus YKR026C, strain gcn3, active compounds read low 1.03 | S. cerevisiae deletion strains, locus YKR091W, strain srl3, active compounds read low 1.02 | S. cerevisiae deletion strains, locus YLL001W, strain dnm1, active compounds read low 1.02 | S. cerevisiae deletion strains, locus YLL026W, active compounds read low 1.01 | S. cerevisiae deletion strains, locus YLL041C, strain sdh2, active compounds read low 1.02 | S. cerevisiae deletion strains, locus YLR027C, strain aat2, active compounds read low 0.997 | S. cerevisiae deletion strains, locus YLR039C, strain RIC1, active compounds read low 1.01 | S. cerevisiae deletion strains, locus YLR058C, strain SHM2, active compounds read low 0.973 | S. cerevisiae deletion strains, locus YLR102C, strain apc9, active compounds read low 0.99 | S. cerevisiae deletion strains, locus YLR113W, strain HOG1, active compounds read low 0.981 | S. cerevisiae deletion strains, locus YLR221C, strain rsa3, active compounds read low 1.01 | S. cerevisiae deletion strains, locus YLR258W, strain gsy2, active compounds read low 1.03 | S. cerevisiae deletion strains, locus YLR262C, strain YPT6 (second series), active compounds read low 1.01 | S. cerevisiae deletion strains, locus YLR262C, strain YPT6, active compounds read low 1 | S. cerevisiae deletion strains, locus YLR268W, strain sec22, active compounds read low 1.03 | S. cerevisiae deletion strains, locus YLR320W, strain mms22, active compounds read low 1.02 | S. cerevisiae deletion strains, locus YLR330W, strain CHS5, active compounds read low 0.999 | S. cerevisiae deletion strains, locus YLR342W, strain FKS1 (second series), active compounds read low 1.05 | S. cerevisiae deletion strains, locus YLR342W, strain FKS1, active compounds read low 1.02 | S. cerevisiae deletion strains, locus YLR357W, strain rsc2, active compounds read low 1.02 | S. cerevisiae deletion strains, locus YLR370C, strain arc18, active compounds read low 1.02 | S. cerevisiae deletion strains, locus YLR371W, strain rom2, active compounds read low 0.999 | S. cerevisiae deletion strains, locus YLR384C, strain iki3, active compounds read low 1 | S. cerevisiae deletion strains, locus YLR418C, strain cdc73, active compounds read low 0.991 | S. cerevisiae deletion strains, locus YML016C, strain PPZ1, active compounds read low 0.996 | S. cerevisiae deletion strains, locus YML032C, strain rad52, active compounds read low 0.949 | S. cerevisiae deletion strains, locus YML120C, strain ndi1, active compounds read low 1.02 | S. cerevisiae deletion strains, locus YML124C, strain tub3, active compounds read low 0.983 | S. cerevisiae deletion strains, locus YMR058W, strain fet3, active compounds read low 0.97 | S. cerevisiae deletion strains, locus YMR078C, strain ctf18, active compounds read low 0.987 | S. cerevisiae deletion strains, locus YMR125W, strain sto1, active compounds read low 1.02 | S. cerevisiae deletion strains, locus YMR129W, active compounds read low 1.02 | S. cerevisiae deletion strains, locus YMR205C, strain PFK2, active compounds read low 1.03 | S. cerevisiae deletion strains, locus YMR223W, strain ubp8, active compounds read low 0.969 | S. cerevisiae deletion strains, locus YMR231W, strain pep5, active compounds read low 0.99 | S. cerevisiae deletion strains, locus YMR263W, strain SAP30, active compounds read low 0.992 | S. cerevisiae deletion strains, locus YMR307W, strain GAS1, active compounds read low 0.914 | S. cerevisiae deletion strains, locus YNL067W, strain RPL9B, active compounds read low 0.984 | S. cerevisiae deletion strains, locus YNL071W, strain lat1, active compounds read low 1.03 | S. cerevisiae deletion strains, locus YNL153C, strain GIM3, active compounds read low 0.978 | S. cerevisiae deletion strains, locus YNL183C, strain NPR1, active compounds read low 0.91 | S. cerevisiae deletion strains, locus YNL209W, strain ssb2, active compounds read low 1.01 | S. cerevisiae deletion strains, locus YNL233W, strain BNI4, active compounds read low 1.01 | S. cerevisiae deletion strains, locus YNL248C, strain rpa49, active compounds read low 1.03 | S. cerevisiae deletion strains, locus YNL250W, strain rad50, active compounds read low 0.981 | S. cerevisiae deletion strains, locus YNL271C, strain bni1, active compounds read low 0.994 | S. cerevisiae deletion strains, locus YNL298W, strain CLA4, active compounds read low 0.988 | S. cerevisiae deletion strains, locus YNL307C, strain MCK1, active compounds read low 1.01 | S. cerevisiae deletion strains, locus YNL322C, strain KRE1 (second series), active compounds read low 1.02 | S. cerevisiae deletion strains, locus YNL322C, strain KRE1, active compounds read low 0.994 | S. cerevisiae deletion strains, locus YNR049C, strain mso1, active compounds read low 1.02 | S. cerevisiae deletion strains, locus YNR052C, strain pop2, active compounds read low 0.991 | S. cerevisiae deletion strains, locus YOL006C, strain TOP1, active compounds read low 1.1 | S. cerevisiae deletion strains, locus YOL012C, strain htz1 1.52 | S. cerevisiae deletion strains, locus YOL147C, strain pex11, active compounds read low 0.989 | S. cerevisiae deletion strains, locus YOR001W, strain rrp6, active compounds read low 1.01 | S. cerevisiae deletion strains, locus YOR061W, strain CKA2, active compounds read low 0.983 | S. cerevisiae deletion strains, locus YOR069W, strain VPS5, active compounds read low 1 | S. cerevisiae deletion strains, locus YOR070C, strain gyp1, active compounds read low 1.01 | S. cerevisiae deletion strains, locus YOR080W, strain dia2, active compounds read low 1.02 | S. cerevisiae deletion strains, locus YOR083W, strain WHI5, active compounds read low 1.01 | S. cerevisiae deletion strains, locus YOR106W, strain vam3, active compounds read low 1.04 | S. cerevisiae deletion strains, locus YOR136W, strain idh2, active compounds read low 0.996 | S. cerevisiae deletion strains, locus YOR144C, strain elg1, active compounds read low 0.991 | S. cerevisiae deletion strains, locus YOR184W, strain ser1, active compounds read low 1 | S. cerevisiae deletion strains, locus YOR231W, strain MKK1, active compounds read low 0.987 | S. cerevisiae deletion strains, locus YOR265W, strain rbl2, active compounds read low 1.01 | S. cerevisiae deletion strains, locus YOR270C, strain vph1, active compounds read low 1.08 | S. cerevisiae deletion strains, locus YOR290C, strain snf2, active compounds read low 1.02 | S. cerevisiae deletion strains, locus YOR316C, strain cot1, active compounds read low 0.986 | S. cerevisiae deletion strains, locus YPL051W, strain arl3, active compounds read low 1 | S. cerevisiae deletion strains, locus YPL055C, strain LGE1, active compounds read low 0.993 | S. cerevisiae deletion strains, locus YPL078C, strain atp4, active compounds read low 1.02 | S. cerevisiae deletion strains, locus YPL106C, strain sse1, active compounds read low 1.01 | S. cerevisiae deletion strains, locus YPL240C, strain hsp82, active compounds read low 1.02 | S. cerevisiae deletion strains, locus YPL241C, strain CIN2, active compounds read low 0.995 | S. cerevisiae deletion strains, locus YPL256C, strain CLN2, active compounds read low 0.973 | S. cerevisiae deletion strains, locus YPR119W, strain clb2, active compounds read low 0.991 | S. cerevisiae deletion strains, locus YPR141C, strain kar3, active compounds read low 0.975 | S. cerevisiae deletion strains, locus YPR163C, strain tif3, active compounds read low 0.979 | S. cerevisiae deletion strains, locus YPR167C, strain met16, active compounds read low 0.982 | S. cerevisiae deletion strains, strain wtn01, active compounds read low 1.06 | S. cerevisiae strains, strain wild type, active compounds read low 0.992
